# Compounds with a hit are over-represented: about 21% of the library has one in this group of screens.
# Cycloheximide cs: affects cycloheximide protein synthesis inhibition readout, counter-screen. max response, %. 300,000 tested, 12% active. AID 2314. cell reporter, cycloheximide protein synthesis inhibition counterscreen; in the data active = max response mostly above about 13%, no sharp cut-off; inactive = mostly below about 14%; note: read at 38.3 µM for the half of the compounds with a filed dose; 0% is about no effect
# Shiga toxin inh: blocks Shiga toxin action in Vero cells | 290,000 tested, 9.2% active | Vero cells, Shiga toxin protein synthesis inhibition reporter | inhibition, % at 38.7 µM | AID 2315; in the data active = inhibition mostly above about 28%, no sharp cut-off; inactive = mostly below about 43%; note: 0% is about no effect
# NS1 inh: influenza NS1 inhibition. Potency, µM (highest dose often 46.1 µM), for the others: at the top dose activity, positive = more growth. 270,000 tested, 0.4% active; calls by dose curve; note: potency is the fitted concentration of half-maximal effect; actives are rising curves; nearly all actives have a fitted effect of over 50% in size
#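 Read-out: OD600 growth recovery of NS1-expressing budding yeast. Cells grown overnight at 30C in -URA glucose medium, washed, resuspended and diluted 1:100 in 2% galactose assay medium, pH 6.0. Same strain lacking NS1 served as positive control.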
# Pf growth 96h: P. falciparum growth inhibition at 96 hours | P. falciparum luciferase reporter growth, 96 h | Potency, µM (top dose mostly 28.7 µM), inactives show at the highest dose activity change, negative = inhibition, most hits filed as inhibitors | 320,000 tested, 6.9% active | AID 504834; note: potency is the fitted concentration of half-maximal effect; % is set by controls: 0 for no effect and ±100 for the full control effect
#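 Plates of compound plus infected erythrocytes (2% hematocrit, 0.05% parasitemia final) incubate 96 hours, 37 C, 5% CO2. Detection reagent added; reduced luminescence from the parasites' luciferase reporter flags inhibition.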
# Pf growth 48h: P. falciparum growth inhibition at 48 hours (one generation) | 310,000 tested, 5.9% active | P. falciparum luciferase growth in erythrocytes, 48 h | Potency, µM (titrated, usually from 28.7 µM), for inactives: at the top dose activity change, negative = inhibition, hits mostly inhibitors; note: potency is the fitted concentration of half-maximal effect; % is set by controls: 0 for no effect and ±100 for the full control effect
#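 Luminescence readout; reporter = integrated firefly luciferase in P. falciparum. RBC culture at 2% hematocrit, 0.1% parasitemia final, 37 C/5% CO2; decreased signal taken as growth inhibition.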
# Giardia FBPA inh: Giardia lamblia aldolase inhibition. 290,000 tested, 0.71% active. A8B2U2. Potency, µM (top dose mostly 59.6 µM), inactives show at the highest dose activity, negative = inhibition, usual class: inhibitors. purified Giardia FBPA. AID 2451; note: potency is the fitted concentration of half-maximal effect; % is set by controls: 0 for no effect and ±100 for the full control effect; nearly all actives have a fitted effect of over 55% in size
# Target sequence (A8B2U2 whole entry, looked up): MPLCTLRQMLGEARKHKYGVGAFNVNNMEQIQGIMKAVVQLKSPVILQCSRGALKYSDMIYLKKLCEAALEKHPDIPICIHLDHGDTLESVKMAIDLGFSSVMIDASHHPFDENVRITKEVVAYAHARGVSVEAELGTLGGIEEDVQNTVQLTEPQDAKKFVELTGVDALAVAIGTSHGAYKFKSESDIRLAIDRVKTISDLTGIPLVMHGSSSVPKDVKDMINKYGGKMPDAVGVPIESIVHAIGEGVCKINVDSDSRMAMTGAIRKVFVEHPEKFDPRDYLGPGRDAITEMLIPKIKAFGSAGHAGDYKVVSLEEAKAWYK
#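 Giardia FBPA (40 nM reagent) was preincubated 10 min at RT with compound (up to 57.5 uM final), then substrate plus GAPDH/TPI/NAD/arsenate coupling system with diaphorase/resazurin was added; resorufin fluorescence (525/598 nm) was read after 20 min.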
# Active calls of the source: *; ? = inconclusive; / = no result given; [ ] = remark or other dose. Unless noted, calls come from the whole dose curve; as a rule, active = well fitted curve in the direction sought with a large enough effect; inconclusive = small, poorly fitted or top-dose-only effect, or another doubt; inactive = no such curve, though single readings can be large; an effect the other way counts as inactive or inconclusive.
SMILES,Cycloheximide cs,Shiga toxin inh,NS1 inh,Pf growth 96h,Pf growth 48h,Giardia FBPA inh
Cc1cc(C)n(C(C)CNS(=O)(=O)c2ccccc2)n1 (centres undefined),-4,15,0%,-1%,-2%,1%
COc1ccccc1NC(=O)Nc1nn(C)c2cccc(OC)c12,0,3,-40%,12µM*,?,-20%
COc1ccc(C2CC(c3ccccc3)=NN2S(=O)(=O)c2ccccc2)cc1 (centres undefined),34*,55*,-39%,?,?,1%
O=C(NNC(=O)C12CC3CC(CC(C3)C1)C2)c1cccc(O)c1,2,26,14%,1%,7%,-2%
Cc1noc(C)c1-c1ccc2ncnc(N3CCC(C(=O)O)CC3)c2c1,/,/,/,/,/,4%
CCOC(=O)c1c(-c2ccc(C)o2)csc1NC(=S)NC(=O)c1ccc(F)cc1,-1,-17,6%,7.4µM*,8.3µM*,7%
CCOC(=O)N1CCN(C(=O)CN2C(=O)NC(C)(c3ccc4ccccc4c3)C2=O)CC1 (centres undefined),/,/,/,?,12µM*,/
N#Cc1nc(Cc2cccc3ccccc23)oc1NCC1CCCO1 (centres undefined),-1,-4,-49%,7.4µM*,/,-1%
COc1cc2c(cc1OC)C(C)N(C(=O)c1ccc(C)o1)CC2 (centres undefined),-3,-3,3%,-7%,-12%,0%
COc1cc2c(cc1OC)C(c1cc3ccc(C)cc3[nH]c1=O)N(C(=O)c1ccco1)CC2 (centres undefined),-5,-4,21%,5%,13µM*,10%
C/C(=N\OC(=O)c1cccc(C)c1)c1sc(-c2ccccc2)nc1C,2,15,-5%,287%,245%,6%
COc1ccc(-c2cc(=O)n(-c3ccc([N+](=O)[O-])cc3)[nH]2)cc1,5,23,12%,-11%,?,1%
O=C(Nc1ccc2c(c1)OCO2)c1ccc(Cl)nc1,17,65,-9%,70%,/,-1%
COC(=O)C1=C(Nc2ccccc2NS(=O)(=O)c2ccc(C(F)(F)F)cc2Cl)CSC1,5,10,19%,23%,9%,-26%
CN(C)c1ccc(/C=N/NC(=O)c2cccc(C(=O)N/N=C/c3ccc(N(C)C)cc3)n2)cc1,-4,-17,1%,?,11%,1%
COc1ccc(C(=O)NCCn2cc(SCC(=O)NCC3CCCO3)c3ccccc32)cc1OC (centres undefined),2,-11,-10%,6.6µM*,8.3µM*,-4%
Cc1ccc(C(=O)c2cn(Cc3ccc(Cl)cc3)c3nc(C)ccc3c2=O)cc1,/,/,/,12µM*,?,/
COc1cc(-c2coc3cc(OCc4ccccc4)c(OC)c(O)c3c2=O)cc(O)c1OC,/,/,/,/,/,-6%
CCC(=O)c1ccc(OCC(=O)N2CCN(c3ccccn3)CC2)cc1,-1,-2,-8%,?,-8%,/
Cc1cccc(N(Cc2cc3ccc(C)cc3[nH]c2=O)C(=O)c2ccco2)c1,-1,-2,3%,10µM*,?,0%
COc1ccc(CN(C(=O)c2snc(C(N)=O)c2N)C(C(=O)NC2CCCC2)c2ccco2)cc1 (centres undefined),-3,-3,-12%,?,?,7%
COc1ccc(N2C(=O)C3C(c4ccc(OC)cc4O)NC(Cc4ccccc4)(C(=O)O)C3C2=O)cc1 (centres undefined),10,21,/,82%[5.75 µM],2%,-4%
CN(Cc1ccco1)c1ncncc1-c1ccccc1Cl,/,/,/,/,/,-13%
CSc1n[nH]c(-c2sccc2OCc2ccc(C)cc2)n1,-1,-2,-67%,4.1µM*,?,-2%
Cn1cc([N+](=O)[O-])c(C(=O)Nc2ccc(Br)cn2)n1,25*,52*,-9%,54%,45%,7%
SMILES,Cycloheximide cs,Shiga toxin inh,NS1 inh,Pf growth 96h,Pf growth 48h,Giardia FBPA inh
CCOc1ccc(NC(c2ccccc2)P(=O)(OC)OC)cc1 (centres undefined),12,26*,20%,?,52%,12%
COc1ccc2c(c1)SCC(=O)N2C,-3,51,19%,-5%,1%,6%
O=C(c1ccc(N2CCN(C(=O)c3ccc(F)cc3F)CC2)cc1)c1cccc(F)c1,8,7,-23%,10µM*,?,/
COC(=O)/C(C#N)=C1/C=Cc2ccccc2N1C,26*,61*,1%,113%,201%,4%
CN1CCN(c2ccnc(-c3cccc(NS(C)(=O)=O)c3)n2)CC1,/,/,/,/,/,-5%
CCNC(=O)O/N=C(\C)c1sc(-c2ccc(Cl)cc2)nc1C,52*,114*,-63%,244%,180%,-6%
CSc1ccccc1NC(=O)Nc1ccc(Cl)cc1,55*,83,-130%,?,/,-14%
Cn1nc(OC(=O)Nc2cccc(Cl)c2)cc1C(F)(F)F,5,15,-70%,?,/,1%
O=C(Nc1nc2c(F)cccc2s1)C1CC1,36*,54*,-26%,59%,56%,4%
COc1ccc(NC(=O)C2CCN(S(=O)(=O)c3cccs3)CC2)cc1OC,/,/,/,?,-15%,/
CCc1ccc(C(=O)COC(=O)CNC(=O)c2ccc(N3C(=O)c4ccccc4C3=O)cc2)cc1,1,-12,15%,15µM*,36%,/
Brc1ccccc1/C=N/N1CCCCC1,4,-4,12%,21%,-6%,1%
CCC(C)Sc1cccc(-c2nc3ccc(Cl)cn3c2NCc2ccccc2)c1 (centres undefined),/,/,/,10µM*,9.3µM*,/
COc1ccc(-c2nnn(Cc3ccccc3)n2)cc1,44*,86*,-24%,13µM*,42%,5%
CC(C)Nc1nc(-c2cccnc2)nc(-c2ccc(Cl)cc2)c1C#N,-8,-13,-1%,2.3µM*,0%[0.00184 µM],2%
CC(NS(=O)(=O)c1ccc2c(c1)oc(=O)n2C)c1ccccc1 (centres undefined),-5,-21,1%,?,-21%,/
COc1ccc(-c2nc3cnc(OCc4ccccc4)nc3n(CCC#N)c2=O)cc1,/,/,/,/,/,7%
O=C(CCc1ccc(S(=O)(=O)N2CCOCC2)cc1)N/N=C/c1ccc(O)c(O)c1O,-2,6,17%,0%,2%,?
CC(=O)Nc1ccc(C(=O)OCC(=O)Nc2ccccc2F)cc1,26,15,-5%,27%,9%,-1%
CCOc1cc(/C=C2\SC(=O)N(c3ccc(O)cc3)C2=O)ccc1O,9.3*,50*,-3%,2%,-2%,10%
CCC(=O)CC(NC(=O)OC)c1ccc(F)cc1 (centres undefined),/,/,/,/,/,1%[12.9 µM]
Cc1ccc(-c2n[nH]c(=S)n2/N=C/c2ccc(C)s2)cc1,-7,-17,13%,12µM*,12µM*,2%
O=C(O)c1ccccc1SCCS(=O)(=O)c1ccc(Cl)cc1Cl,-4,-5,5%,-1%,0%,8%
O=C(/C=C/c1ccco1)N/C(=C\c1ccccc1)C(=O)NCCc1nc2ccccc2[nH]1,9,37*,-16%,-5%,-13%,5%
O=S(=O)(NCCc1ccccc1)c1ccc(S(=O)(=O)N2CCCCC2)cc1,-2,-5,-11%,?,/,4%
COc1cc(OC)cc(C(=O)/C=C2\Sc3ccccc3N2C)c1,41*,42*,-14%,87%,148%,-13%

# High-throughput results (PubChem)
